In the library only some 3.5% were active in any assay of this set; here they are far more common.
BoNT A protease – blocks Botulinum neurotoxin A light chain protease | multiplex microsphere protease substrate cleavage, flow cytometry | inhibition, % at 10 µM | 0.17% of 360,000 active; note: plate controls were buffer without enzyme for full effect and enzyme alone for no effect
Autofluor counter – flagged as autofluorescent in microsphere protease counterscreen; compound autofluorescence counterscreen, microsphere flow cytometry; hits give high values; fluorescence intensity (test concentration not listed); 3.1% of 360,000 active; in the data active = fluorescence intensity above about 16000; inconclusive = no clear call, values can overlap the other calls
Anthrax LF inh2 – anthrax lethal factor protease inhibition; multiplex microsphere protease cleavage assay, LF; inhibition, % at 10 µM; 0.12% of 360,000 active; note: plate controls were buffer without enzyme for full effect and enzyme alone for no effect
Target sequence (P15917 whole entry, looked up): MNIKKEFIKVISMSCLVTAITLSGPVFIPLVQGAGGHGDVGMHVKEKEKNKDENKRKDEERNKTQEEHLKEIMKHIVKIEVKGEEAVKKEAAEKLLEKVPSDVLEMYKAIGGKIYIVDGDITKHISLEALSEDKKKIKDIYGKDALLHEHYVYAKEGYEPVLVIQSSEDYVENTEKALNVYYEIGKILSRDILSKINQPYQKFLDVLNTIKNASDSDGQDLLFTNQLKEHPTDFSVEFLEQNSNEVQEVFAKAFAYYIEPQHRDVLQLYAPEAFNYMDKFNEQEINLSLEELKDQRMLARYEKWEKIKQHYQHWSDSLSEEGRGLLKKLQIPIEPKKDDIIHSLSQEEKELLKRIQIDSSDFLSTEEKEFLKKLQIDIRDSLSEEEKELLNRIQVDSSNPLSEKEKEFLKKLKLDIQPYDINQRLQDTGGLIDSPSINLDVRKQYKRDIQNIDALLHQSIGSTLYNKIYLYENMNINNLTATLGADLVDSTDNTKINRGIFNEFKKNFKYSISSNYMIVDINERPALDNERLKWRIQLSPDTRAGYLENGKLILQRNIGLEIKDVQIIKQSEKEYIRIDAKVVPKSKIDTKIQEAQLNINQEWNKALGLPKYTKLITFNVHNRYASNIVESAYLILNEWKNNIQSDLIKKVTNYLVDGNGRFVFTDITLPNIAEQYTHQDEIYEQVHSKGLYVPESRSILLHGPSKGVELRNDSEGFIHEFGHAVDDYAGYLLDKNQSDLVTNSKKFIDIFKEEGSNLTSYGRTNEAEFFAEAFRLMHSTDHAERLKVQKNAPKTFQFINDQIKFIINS
BoNT F protease – blocks Botulinum neurotoxin F light chain protease; 0.22% of 360,000 active; AID 588497; inhibition, % at 10 µM; Multiplex microsphere protease cleavage assay, flow cytometry; in the data active = inhibition above about 35%, passing the limit was not always enough; inconclusive = no clear call, values can overlap the other calls; note: plate controls were buffer without enzyme for full effect and enzyme alone for no effect
Active calls of the source: *. Cut-off read from the data, not from the text of the source, unless noted: active = inhibition above about 30%; inconclusive = no clear call, values can overlap the other calls; inactive = below that.

How did NC(=O)CSc1nnc(COc2ccccc2)n1N do in these assays?
BoNT A protease: 2; Autofluor counter: inconclusive; Anthrax LF inh2: -4; BoNT F protease: 6

Results for O=C1C=CC(=O)N1c1ccc2c(c1)C(NC(=O)C(F)(F)F)c1ccccc1-2 (configuration not stated) ?
BoNT A protease: 0; Autofluor counter: 3847; Anthrax LF inh2: 1; BoNT F protease: -5

How did CC(NC(=O)CCC(=O)N1CCCCCC1)c1ccccc1 (configuration not stated) do in these assays?
BoNT A protease: 1; Autofluor counter: 4180; Anthrax LF inh2: -2; BoNT F protease: 36*

Results for CCn1c(=O)c(C(=O)NCc2ccc(Cl)cc2)c(O)c2ccccc21 ?
BoNT A protease: 1; Autofluor counter: 3888; Anthrax LF inh2: 4; BoNT F protease: inconclusive

What do the screens show for `CC(C)Cn1c(NCCO)nc2ccccc21`?
BoNT A protease: 1; Autofluor counter: 19740*; Anthrax LF inh2: -1; BoNT F protease: 0

What do the screens show for `Cc1nnc(SCC(=O)Nc2nsc(-c3ccccc3)n2)s1`?
BoNT A protease: -5; Autofluor counter: 21832*; Anthrax LF inh2: -6; BoNT F protease: -6

Results for Nc1ccc(CCCC(=O)NCc2cccnc2)cc1 ?
BoNT A protease: 1; Autofluor counter: 3886; Anthrax LF inh2: -7; BoNT F protease: 4

Results for Cc1ccc(C(=O)Nc2nc3ccccc3s2)s1 ?
BoNT A protease: -1; Autofluor counter: 22825*; Anthrax LF inh2: -1; BoNT F protease: -1

What do the screens show for `CCCN(C(=O)CSc1ncccn1)C1CCS(=O)(=O)C1` (configuration not stated)?
BoNT A protease: 3; Autofluor counter: 6248; Anthrax LF inh2: 3; BoNT F protease: 5

What do the screens show for `CN(C(=O)CSc1nnc(CN2CCCC2)n1Cc1ccccc1)c1ccccc1`?
BoNT A protease: -1; Autofluor counter: 5437; Anthrax LF inh2: 4; BoNT F protease: 9

What do the screens show for `CCOC(=O)CSc1nc2ccccc2n1CC(=O)NC(C)(C)C`?
BoNT A protease: -3; Autofluor counter: 21055*; Anthrax LF inh2: -1; BoNT F protease: -4

Results for CCn1c(=O)cc(SCC(=O)NCCCN2CCN(c3ccc(F)cc3)CC2)c2ccccc21 ?
BoNT A protease: 2; Autofluor counter: 20024*; Anthrax LF inh2: 0; BoNT F protease: 1

What do the screens show for `O=C(NCC1CCCO1)/C(=C\c1cccc([N+](=O)[O-])c1)NC(=O)c1ccccc1` (configuration not stated)?
BoNT A protease: -1; Autofluor counter: 4379; Anthrax LF inh2: 0; BoNT F protease: 0

What do the screens show for `Cc1ccc2c(c1)sc1nc(=O)n(-c3cccc(Cl)c3)c(=O)n12`?
BoNT A protease: 1; Autofluor counter: 22395*; Anthrax LF inh2: -1; BoNT F protease: 1

How did Cc1ccc2[nH]c(=O)c(NC(N)=S)nc2c1 do in these assays?
BoNT A protease: 0; Autofluor counter: 20753*; Anthrax LF inh2: -4; BoNT F protease: -3

How did O=[N+]([O-])c1ccc(Cl)c(/C=N/N2CCN(Cc3ccc(Cl)cc3)CC2)c1 do in these assays?
BoNT A protease: inconclusive; Autofluor counter: 18114*; Anthrax LF inh2: -8; BoNT F protease: 4

What do the screens show for `COc1ccc(CN2C(=O)CN(C3CCCCCC3)C(=O)C2c2ccc(OC)c(OC)c2)cc1` (configuration not stated)?
BoNT A protease: -1; Autofluor counter: 10137; Anthrax LF inh2: -1; BoNT F protease: -2

What do the screens show for `COc1nc(OC)nc(N2CCC(C(=O)NCc3cccs3)CC2)n1`?
BoNT A protease: inconclusive; Autofluor counter: 21111*; Anthrax LF inh2: 0; BoNT F protease: 3

Results for Cc1ccc2cccc(OCc3ccc(F)cc3)c2n1 ?
BoNT A protease: 1; Autofluor counter: 3466; Anthrax LF inh2: -6; BoNT F protease: 5

What do the screens show for `COC(=O)C1CCN(C(=O)c2ccc(NC(C)=O)cc2)CC1`?
BoNT A protease: -3; Autofluor counter: 22006*; Anthrax LF inh2: -1; BoNT F protease: -4

How did CCC(C)C(=O)C(=O)N1CCC(n2nccc2NC(=O)CCOc2ccccc2)CC1 (configuration not stated) do in these assays?
BoNT A protease: 0; Autofluor counter: 3829; Anthrax LF inh2: 2; BoNT F protease: -7

What do the screens show for `CCn1c(O)c(/C=N/N=C2CCCC2)c2ccc(C3=NNC(=O)CC3)cc21`?
BoNT A protease: -4; Autofluor counter: 23877*; Anthrax LF inh2: -4; BoNT F protease: -7

What do the screens show for `O=C(Cn1nc(-c2ccc(Cl)cc2)c2ccccc2c1=O)NCC1CCCO1` (configuration not stated)?
BoNT A protease: -3; Autofluor counter: 4555; Anthrax LF inh2: -2; BoNT F protease: -21

What do the screens show for `COc1ccc(CSc2nnc(SCc3ccc([N+](=O)[O-])cc3)s2)cc1`?
BoNT A protease: 1; Autofluor counter: 23671*; Anthrax LF inh2: 0; BoNT F protease: -3

What do the screens show for `CC(NC(=O)COC(=O)Cc1ccsc1)C1CC2CCC1C2` (configuration not stated)?
BoNT A protease: -3; Autofluor counter: 24292*; Anthrax LF inh2: -2; BoNT F protease: -4

How did COc1ccccc1C(=O)N1CCC(C(=O)c2ccc(F)cc2)CC1 do in these assays?
BoNT A protease: 4; Autofluor counter: 19021*; Anthrax LF inh2: -21; BoNT F protease: 3

What do the screens show for `CN(C)C(=S)Nn1c(-c2ccccc2)nc2ccccc2c1=O`?
BoNT A protease: 0; Autofluor counter: 2059; Anthrax LF inh2: -1; BoNT F protease: -2

What do the screens show for `O=C(O)CCCNC(=O)CCn1nnc2ccccc2c1=O`?
BoNT A protease: -1; Autofluor counter: 4894; Anthrax LF inh2: -2; BoNT F protease: -4

How did CN1CCN(S(=O)(=O)c2ccc(C(=O)NC3CCCCC3)cc2)CC1 do in these assays?
BoNT A protease: 0; Autofluor counter: 3830; Anthrax LF inh2: 3; BoNT F protease: 9

How did C#CCONC(=O)c1cc(OCC(F)(F)F)ccc1OCC(F)(F)F do in these assays?
BoNT A protease: 0; Autofluor counter: 22449*; Anthrax LF inh2: -7; BoNT F protease: -3

What do the screens show for `COc1ccc(CNC(=O)CCc2c[nH]c3ccccc23)cc1`?
BoNT A protease: -2; Autofluor counter: 4079; Anthrax LF inh2: 2; BoNT F protease: 13

Results for COc1ccc(N2CCN(CCCn3cnc4c(OC)ncnc43)CC2)cc1 ?
BoNT A protease: 0; Autofluor counter: 3902; Anthrax LF inh2: 1; BoNT F protease: -2

How did COc1ccc(OC)c(-n2c(-c3cccc(C)c3)n[nH]c2=S)c1 do in these assays?
BoNT A protease: 0; Autofluor counter: 2194; Anthrax LF inh2: 0; BoNT F protease: -3

What do the screens show for `CC1(C)NC(=O)N(CN2C(=O)NC(C)(C)C2=O)C1=O`?
BoNT A protease: 0; Autofluor counter: 9110; Anthrax LF inh2: -14; BoNT F protease: 0

What do the screens show for `Cn1c(=O)c2c(nc(CN3CCN(c4ccccc4)CC3)n2Cc2ccccc2Cl)n(C)c1=O`?
BoNT A protease: inconclusive; Autofluor counter: 19891*; Anthrax LF inh2: 0; BoNT F protease: -2

Results for CCc1cccc(NC(=O)CCc2nc(-c3cccs3)no2)c1 ?
BoNT A protease: 0; Autofluor counter: 5753; Anthrax LF inh2: -4; BoNT F protease: -9

How did O=C(c1cc(C2CC2)nc2ccccc12)N1N=C(C(F)F)CC1(O)C(F)F (configuration not stated) do in these assays?
BoNT A protease: 3; Autofluor counter: 18689*; Anthrax LF inh2: -10; BoNT F protease: 2
